# Assay results taken from PubChem BioAssay (EPA / NIEHS).
# Results filed as inconclusive are left out. Activity calls are given as the source filed them. How the source made its calls, unless noted: active means hit-call score of the fitted dose curve at least 0.9, where 1 is the maximum; inconclusive means response in the unintended direction; inactive means score below 0.9.
# How the values were obtained:
# [1] = CCTE_Mundy_HCI_iCellGluta_NOG_NeuriteCount: CCTE's Neurite Outgrowth Assay in iCellGluta cells for Neurite Count, Mundy Lab (AID 2284342);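 further: chemical exposure about 48 hours starting 2 hours after plating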
# SERPINA7 (gene 6906) = experiment: CCTE_GLTED_hTBG: CCTE's human Thyroxine-binding Globulin (TBG) Inhibition Assay, Great Lakes Toxicology and Ecology Division (GLTED) Lab (AID 2284343);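 further: active chemicals lower fluorescence versus DMSO baseline by displacing probe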
# Procedure, shortened: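 Cell-free binding assay in which human TBG is incubated with test chemical for 2 hours and displacement of the fluorescent probe ANSA is read at 380 nm excitation/475 nm emission. Activity is fitted against DMSO as the negative control.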
# [2] = tested on: SRY-box transcription factor 17 (SOX17) Protein Expression, Deisenroth Lab, SOX17 (gene 64321); experiment: CCTE_Deisenroth_DEVTOX-GLR_legacy_Sox17: (Legacy) CCTE's DevTox GLR-Endo Assay Evaluation of SRY-box transcription factor 17 (SOX17) Protein Expression, Deisenroth Lab (AID 2284341; active means hit-call score of the fitted dose curve at least 0.9, where 1 is the maximum; inactive means score below 0.9); details: actives raise or lower the signal
# Procedure, shortened: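 Using the RUES2-GLR line, compounds are tested as 10-point series during 48-h defined-media differentiation. Sox17 reporter fluorescence per cell determines positivity; endpoint is percentage positive, analysed bidirectionally versus DMSO baseline.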
# [3] = tested on: SRY-box transcription factor 2 (SOX2) Protein Expression, Deisenroth Lab, SOX2 (gene 6657); experiment: CCTE_Deisenroth_DEVTOX-GLR_legacy_Sox2: (Legacy) CCTE's DevTox GLR-Endo Assay Evaluation of SRY-box transcription factor 2 (SOX2) Protein Expression, Deisenroth Lab (AID 2284346; active means hit-call score of the fitted dose curve at least 0.9, where 1 is the maximum; inactive means score below 0.9)
# Procedure, shortened: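 RUES2-GLR human pluripotent cells were differentiated for 48 h with two chemical doses 24 h apart, over 1 nM-200 uM. Sox2+ cells were those above 5x BMAD of the endoderm-control median; percent Sox2+ minus the 0.2% DMSO median was used, from n=4 replicates.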
# [4] = CCTE_Deisenroth_H295R-HTRF_384WELL_ESTRADIOL: CCTE's H295R-HTRF Assay Evaluation of Estradiol Concentration, Deisenroth Lab (AID 2284361; active means hit-call score of the fitted dose curve at least 0.9, where 1 is the maximum; inactive means score below 0.9); details: actives raise or lower the signal
# Procedure, shortened: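 H295R cells exposed 48 h to chemicals at 0.001 - 100 uM final (nine points, triplicate); estradiol in conditioned medium measured by HTRF immunoassay, fitted bidirectionally versus DMSO. Viability by CellTiter-Glo on same plates.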
# [5] = CCTE_Deisenroth_H295R-HTRF_384WELL_TESTOSTERONE: CCTE's H295R-HTRF Assay Evaluation of Testosterone Concentration, Deisenroth Lab (AID 2284373; active means hit-call score of the fitted dose curve at least 0.9, where 1 is the maximum; inactive means score below 0.9); details: actives raise or lower the signal
# Procedure, shortened: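 Testosterone secreted into medium was quantified by direct HTRF immunoassay after a 48 h treatment of H295R adrenocortical cells (nine concentrations, 0.001–100 uM final). Gain or loss fitted relative to DMSO; CellTiter-Glo viability read on same plates.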
# [6] = VALA_MIGHUV1_ScratchOnly_WoundArea: VALA Sciences human Umbilical Vein Endothelial Cell Migration (MIGHUV) Assay, Area of Scratch Wound Inhibited Recovery (AID 2284336)
# Procedure, shortened: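 HUVEC monolayers (9000 cells/well) were scratched after 24 h, dosed within 30 min (six concentrations, triplicate, 0.1% DMSO), allowed 24 h recovery, then fixed. Hoechst-stained nuclei in the wound imaged; cytochalasin D as reference.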
# [7] = VALA_TUBHUV_Agonist_TubuleLength: VALA Sciences human Umbilical Vein Endothelial Tubule Formation (TUBHUV) Agonism Assay (AID 2284337)
# Procedure, shortened: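 HUVEC co-cultured with fibroblasts (1:3) 3 days in 10 ng/ml VEGF, then 3 days with compound plus VEGF; 0.1 % DMSO neutral control. Fixed, nuclear and CD31 stained; tubule length by fluorescence imaging.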
# [8] = VALA_TUBIPS_Agonist_CellCount: Viability Assessment in the VALA Sciences human iPS-derived Endothelial Tubule Formation (TUBIPS) Agonism Assay (AID 2284338)
# [9] = VALA_TUBIPS_Antagonist_CellCount: Viability Assessment in the VALA Sciences human iPS-derived Endothelial Tubule Formation (TUBIPS) Antagonism Assay (AID 2284335)
smiles,measurement,setting,value
COP(N)(=O)SC (centres undefined),outcome,[1],inactive
CCOC(=O)CC(SP(=S)(OC)OC)C(=O)OCC (centres undefined),outcome,[1],inactive
CN(C)C(=S)SSC(=S)N(C)C,AC50,[1],0.0447 µM (active)
CCCN(CCC)c1c([N+](=O)[O-])cc(S(N)(=O)=O)cc1[N+](=O)[O-],AC50,SERPINA7 (gene 6906),5.43 µM (active)
C=CCC1=C(C)[C@@H](OC(=O)[C@@H]2[C@@H](C=C(C)C)C2(C)C)CC1=O,outcome,[1],inactive
C=CC1(C)OC(=O)N(c2cc(Cl)cc(Cl)c2)C1=O (centres undefined),outcome,[1],inactive
COC(=O)c1ccccc1C(=O)OC,outcome,[2],inactive
same,outcome,[3],inactive
CCCCNC(=O)n1c(NC(=O)OC)nc2ccccc21,outcome,[1],inactive
same,outcome,[4],inactive
same,outcome,[5],inactive
C#CCOS(=O)OC1CCCCC1Oc1ccc(C(C)(C)C)cc1 (centres undefined),AC50,SERPINA7 (gene 6906),25.2 µM (active)
Cc1cc(Cl)ccc1OCC(=O)O,AC50,SERPINA7 (gene 6906),59.6 µM (active)
COc1nc(NC(C)C)nc(NC(C)C)n1,AC50,[4],34.6 µM (active)
same,outcome,[5],inactive
COC(=O)N(OC)c1ccccc1COc1ccn(-c2ccc(Cl)cc2)n1,AC50,[1],3.35 µM (active)
CO/C=C(/C(=O)OC)c1ccccc1Oc1cc(Oc2ccccc2C#N)ncn1,AC50,[1],21.5 µM (active)
CCCCC(CC)COC(=O)c1ccccc1C(=O)OCC(CC)CCCC (centres undefined),AC50,[1],30.4 µM (active)
same,outcome,[4],inactive
same,outcome,[5],inactive
OC(c1ccc(Cl)cc1)(c1cncnc1)c1ccccc1Cl (centres undefined),AC50,SERPINA7 (gene 6906),36.5 µM (active)
same,outcome,[4],inactive
same,outcome,[5],inactive
C=CCC1=C(C)C(OC(=O)C2C(C=C(C)C)C2(C)C)CC1=O (centres undefined),outcome,[1],inactive
Cc1ccc(-c2c(Cl)nc(C#N)n2S(=O)(=O)N(C)C)cc1,AC50,[1],50 µM (active)
same,AC50,SERPINA7 (gene 6906),33.1 µM (active)
Fc1ccc(Oc2ccnc3cc(Cl)cc(Cl)c23)cc1,AC50,SERPINA7 (gene 6906),8.16 µM (active)
COP(=S)(OC)Oc1nc(Cl)c(Cl)cc1Cl,AC50,[1],27.8 µM (active)
N#Cc1nn(-c2c(Cl)cc(C(F)(F)F)cc2Cl)c(N)c1S(=O)C(F)(F)F (centres undefined),outcome,[6],inactive
same,outcome,[7],inactive
same,outcome,[8],inactive
same,outcome,[1],inactive
same,AC50,SERPINA7 (gene 6906),24.6 µM (active)
CCOc1cc(Oc2ccc(C(F)(F)F)cc2Cl)ccc1[N+](=O)[O-],AC50,[1],66.4 µM (active)
same,AC50,SERPINA7 (gene 6906),4.86 µM (active)
CC(C)(C)c1ccc(CSc2cnn(C(C)(C)C)c(=O)c2Cl)cc1,outcome,[9],inactive
same,AC50,[7],7.59 µM (active)
same,AC50,[8],50 µM (active)
same,AC50,[1],0.374 µM (active)
CCNc1nc(Cl)nc(NC(C)C)n1,AC50,[4],9.8 µM (active)
same,outcome,[5],inactive
Oc1ccccc1-c1ccccc1,AC50,SERPINA7 (gene 6906),28.1 µM (active)
CCCCOC(=O)c1ccccc1C(=O)OCCCC,outcome,[1],inactive
same,AC50,SERPINA7 (gene 6906),11.4 µM (active)
